Reference: PubChem BioAssay (EPA / NIEHS)
Values joined by “and” are separate entries in the source; they are usually repeats but may differ in a detail not shown here. Identical values can stand only once. Records with an inconclusive call do not appear. Some compounds were tested as several samples or in several runs, with calls that do not always agree. Active and inactive are the calls of the source. The calls were made as follows: active = hit-call score of the fitted dose curve at least 0.9, where 1 is the maximum; inconclusive = response in the unintended direction; inactive = score below 0.9.

Test: CCTE_Shafer_MEA_dev_active_electrodes_number: CCTE's Neural Network Formation Assay for Number of Active Electrodes, Shafer Lab (AID 2284040);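 as to AC50: potency for loss of active electrodes versus DMSO so lower counts are hits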
Procedure: CCTE_Shafer_MEA_dev assay is conducted using Axion Biosystems 48 well microelectrode array (MEA) plates and Maestro recording system. Each well of the MEA plate contains a grid of 16 microelectrodes embedded in the culture surface. Electrically active cells, such as neurons, can be cultured over the electrodes, and electrical activity in these cells can be recorded extracellularly. The spontaneous firing of neurons is captured from each electrode on a microsecond timescale providing both temporally and spatially precise data. […] The CCTE_Shafer_MEA_dev assay uses primary cultures of rat cortical neurons. Recordings are made on days post-plating 5, 7, 9 and 12. As these cultures mature over time, neural networks develop functional activity and form cohesive networks in which electrical activity can be highly coordinated. CCTE_Shafer_MEA_dev_active_electrodes_number is 1 of 19 assay components of the CCTE_Shafer_MEA_dev assay. It measures the number of electrodes in a well with a mean firing rate of at least 5 spikes (action potential firings) per minute during a recording in a microelectrode array (MEA) using Axion Biosystems Maestro 768 channel amplifier with the AxIS adaptive spike detector. To collapse across multiple recordings made on days post-plating 5, 7, 9 and 12, the trapezoidal area-under-the-curve of the component is calculated.Data from the assay component CCTE_Shafer_MEA_dev_active_electrodes_number was analyzed into 1 assay endpoint. This assay endpoint, CCTE_Shafer_MEA_dev_active_electrodes_number, was analyzed in the negative analysis fitting direction relative to DMSO as the negative control and baseline of activity. Using a type of functional reporter, gain or loss-of-signal activity can be used to understand electrical activity.
On the day prior to culture, each well was coated thoroughly with 150 uL of 0.05% polyethyleneimine (PEI, Sigma Cat P3143) in 50 mM HEPES (Sigma Cat H7523) at a pH of 8. The plate was incubated at 37C for one hour. PEI was rinsed out with 500 uL of sterile water three times. Plates were stored at 4C until the day of culture. This culture was plated at a seeding density of 1.5 x 10^5 cells/well on a 48-well MEA plate, prepared as described above. Cells were administered via a 25 uL media/laminin ([…]; Sigma Cat L2020-1MG) drop directly onto the microelectrode array, as adding the cells with the laminin results in better attachment than pre-coating with laminin. After 2 hours, an additional 475 uL of cortical media was added and the cells returned to the incubator. Exposure starts at day 0 of plating and is continued over twelve days of network development until the experiment is terminated. Cells are fed with fresh medium on DIV 5 and 9, following the recordings on those days. The entire volume of media in the well is exchanged and any vehicle or compound treatment is renewed. Complete details are found in OP-NHEERL/ISTD/SBB/TJS/2015-03-r0 (available on request, email shafer.tim@epa.gov). Measurement of the electrical activity is non-invasive, and recordings can be made from the same plate over multiple different days of the culture. In cortical neurons, this allows for the measurement of extracellular action potentials over the period during which networks form in the MEA plate.
In the case of Cc1c(F)c(F)c(COC(=O)C2C(/C=C(\Cl)C(F)(F)F)C2(C)C)c(F)c1F (configuration not stated), the AC50 is reported as 10 µM (active).
With CNC(=O)ON=CC(C)(C)SC the outcome was “inactive”.
In the case of CCCCC(CC)COC(=O)c1ccccc1C(=O)OCC(CC)CCCC (configuration not stated), the AC50 is reported as 15 µM (active) and 7.34 µM (active) and the outcome is reported as “inactive”.
In the case of COP(N)(=O)SC (configuration not stated), the outcome is reported as “inactive”.
In the case of COc1ccc(C(c2ccc(OC)cc2)C(Cl)(Cl)Cl)cc1, the AC50 is reported as 6.74 µM (active).
In the case of CN(C)C(=S)SSC(=S)N(C)C, the AC50 is reported as 0.011 µM (active).
With CCOC(=O)CC(SP(=S)(OC)OC)C(=O)OCC (configuration not stated) the AC50 was 17.1 µM (active) and 6.38 µM (active).
With C=CCC1=C(C)C(OC(=O)C2C(C=C(C)C)C2(C)C)CC1=O (configuration not stated) the AC50 was 10 µM (active) and 14.8 µM (active).
For CO/C=C(/C(=O)OC)c1ccccc1Oc1cc(Oc2ccccc2C#N)ncn1, the AC50 was 1.52 µM (active) and 1.07 µM (active).
With CCCCNC(=O)OCC#CI the AC50 was 3.93 µM (active) and 1.81 µM (active).
For COC(=O)N(OC)c1ccccc1COc1ccn(-c2ccc(Cl)cc2)n1, the AC50 was 77 nM (active) and 13.7 nM (active).
For C=CCC1=C(C)[C@@H](OC(=O)[C@@H]2[C@@H](C=C(C)C)C2(C)C)CC1=O, the AC50 was 6.82 µM (active).
With CCCCNC(=O)n1c(NC(=O)OC)nc2ccccc21 the AC50 was 15 µM (active).
In the case of CC(C)(C)c1ccc(CSc2cnn(C(C)(C)C)c(=O)c2Cl)cc1, the AC50 is reported as 0.0031 µM (active).
For COP(=S)(OC)Oc1nc(Cl)c(Cl)cc1Cl, the outcome was “inactive”.
With C=CC1(C)OC(=O)N(c2cc(Cl)cc(Cl)c2)C1=O (configuration not stated) the AC50 was 50 µM (active).
With CCCCOC(=O)c1ccccc1C(=O)OCCCC the AC50 was 75.1 µM (active).
For CCOc1cc(Oc2ccc(C(F)(F)F)cc2Cl)ccc1[N+](=O)[O-], the AC50 was 4.91 µM (active).
With Cc1ccc(-c2c(Cl)nc(C#N)n2S(=O)(=O)N(C)C)cc1 the AC50 was 39 µM (active).
In the case of CCNc1nc(Cl)nc(NC(C)C)n1, the outcome is reported as “inactive”.
For N#Cc1nn(-c2c(Cl)cc(C(F)(F)F)cc2Cl)c(N)c1S(=O)C(F)(F)F (configuration not stated), the outcome was “inactive”.
